In PubChem BioAssay (Tox21):
Inconclusive results are not listed. Activity calls are given as the source filed them. Unless noted, the call rests on the fitted dose curve; in most records, active means well fitted curve in the direction sought with a large enough effect in the repeat runs; inconclusive means weak or mixed curves; inactive means no such curve, though single readings can be large; an effect the other way counts as inactive or inconclusive.

What was measured:
[1] = qHTS assay to identify small molecule agonists of the peroxisome proliferator-activated receptor delta (PPARd) signaling pathway - cell viability counter screen (AID 743211); further: nearly all actives have a fitted effect of over 55% in size
How it was run: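 Luminescent ATP viability assay (CellTiter-Glo, 30 min RT) in UAS-bla HEK293H cells carrying the PPAR delta reporter construct, 3000 cells/well, after a 17 h compound treatment at 37 C.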

[2] = biological target: Peroxisome proliferator-activated receptor delta (Homo sapiens) (UniProt Q03181); assay: qHTS assay to identify small molecule agonists of the peroxisome proliferator-activated receptor delta (PPARd) signaling pathway (AID 743212; calls by dose curve)
How it was run: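 HEK293H UAS-bla reporter cells, human PPARd system; compounds delivered in DMSO after 5 h plating, then at 37 C. Beta-lactamase FRET read, 2 h RT substrate step.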

[3] = qHTS assay to identify small molecule antagonists of the peroxisome proliferator-activated receptor delta (PPARd) signaling pathway - cell viability counter screen (AID 743213); further: nearly all actives have a fitted effect of over 50% in size
How it was run: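 HEK293H cells with the PPARd UAS-bla reporter, co-treated 17 h at 37 C with compounds and L165041 (300 nM final), were lysed with CellTiter-Glo. Luminescence indicated viable cell content.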

[4] = biological target: Peroxisome proliferator-activated receptor delta (Homo sapiens) (UniProt Q03181); assay: qHTS assay to identify small molecule antagonists of the peroxisome proliferator-activated receptor delta (PPARd) signaling pathway (AID 743215; active means well fitted inhibition curve with a large enough effect in the signal ratio in the repeat runs, not every such curve was filed as active; the % refers to the signal ratio;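 further: cells stimulated with agonist L165041 at 300 nM final during compound exposure; series mostly up to about 62 µM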)
How it was run: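 PPARd-bla HEK293H cells (UAS-bla reporter) preincubated 5 h, then given compound plus 300 nM final L165041 agonist for 17 h at 37 C. Beta-lactamase activity read by LiveBLAzer B/G FRET substrate fluorescence after 2 h at room temperature.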

[5] = qHTS assay to identify small molecule agonists of the farnesoid-X-receptor (FXR) signaling pathway - cell viability counter screen (AID 743218); further: nearly all actives have a fitted effect of over 45% in size
How it was run: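 FXR-UAS-bla HEK 293T cells exposed to compounds for 16 h at 37C. Cytotoxicity read in the same wells by CellTiter-Glo luminescence after 30 min at room temperature, following the beta-lactamase FRET read.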

[6] = qHTS assay to identify small molecule antagonists of the farnesoid-X-receptor (FXR) signaling pathway - cell viability counter screen (AID 743221; active means well fitted cell-killing curve with a large enough effect in the repeat runs, not every such curve was filed as active; further: nearly all actives have a fitted effect of over 50% in size)
How it was run: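 In GeneBLAzer FXR-UAS-bla HEK 293T cells stimulated with 50 uM chenodeoxycholic acid (final), compounds acted for 16 h at 37 C. Viability was assessed afterwards by CellTiter-Glo luminescence.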

[7] = biological target: Vitamin D3 receptor (Homo sapiens) (UniProt P11473); assay: qHTS assay to identify small molecule agonists of the vitamin D receptor (VDR) signaling pathway (AID 743222; calls by dose curve)
How it was run: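 VDR-bla cells plated 4 h at 37 C, then exposed to compounds for 16 h at 37 C. Beta-lactamase reporter activity measured by fluorescence after 2 h room-temperature loading with LiveBLAzer B/G FRET substrate.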

[8] = biological target: Vitamin D3 receptor (Homo sapiens) (UniProt P11473); assay: qHTS assay to identify small molecule antagonists of the vitamin D receptor (VDR) signaling pathway (AID 743223; active means well fitted inhibition curve with a large enough effect in the signal ratio in the repeat runs, not every such curve was filed as active; the % refers to the signal ratio)
How it was run: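 Agonist 1alpha,25-dihydroxyvitamin D3 (3 nM in well) was added with each compound to VDR-bla cells preincubated 4 h. Cells stood 16 h at 37C, then FRET substrate 2 h at room temperature; fluorescence intensity recorded.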

[9] = biological target: Bile acid receptor (Homo sapiens) (UniProt Q96RI1); assay: qHTS assay to identify small molecule agonists of the farnesoid-X-receptor (FXR) signaling pathway (AID 743220; active means well fitted activation curve with a large enough effect in the signal ratio in the repeat runs, not every such curve was filed as active; the % refers to the signal ratio)
How it was run: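 Beta-lactamase reporter under UAS control in GeneBLAzer FXR HEK 293T cells (5000/well) measured with LiveBLAzer FRET substrate after 2 h at room temperature. Compound exposure lasted 16 h at 37C.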

[10] = biological target: Bile acid receptor (Homo sapiens) (UniProt Q96RI1); assay: qHTS assay to identify small molecule antagonists of the farnesoid-X-receptor (FXR) signaling pathway (AID 743217; active means well fitted inhibition curve with a large enough effect in the signal ratio in the repeat runs, not every such curve was filed as active; the % refers to the signal ratio)
How it was run: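 FXR-UAS-bla HEK 293T cells (beta-lactamase reporter) given compound plus chenodeoxycholic acid (50 uM final), 16 h at 37C. LiveBLAzer B/G FRET substrate added for 2 h at room temperature; fluorescence read.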

Measured: Potency

Peroxisome proliferator-activated receptor delta (Homo sapiens), sequence (Q03181 whole entry, looked up): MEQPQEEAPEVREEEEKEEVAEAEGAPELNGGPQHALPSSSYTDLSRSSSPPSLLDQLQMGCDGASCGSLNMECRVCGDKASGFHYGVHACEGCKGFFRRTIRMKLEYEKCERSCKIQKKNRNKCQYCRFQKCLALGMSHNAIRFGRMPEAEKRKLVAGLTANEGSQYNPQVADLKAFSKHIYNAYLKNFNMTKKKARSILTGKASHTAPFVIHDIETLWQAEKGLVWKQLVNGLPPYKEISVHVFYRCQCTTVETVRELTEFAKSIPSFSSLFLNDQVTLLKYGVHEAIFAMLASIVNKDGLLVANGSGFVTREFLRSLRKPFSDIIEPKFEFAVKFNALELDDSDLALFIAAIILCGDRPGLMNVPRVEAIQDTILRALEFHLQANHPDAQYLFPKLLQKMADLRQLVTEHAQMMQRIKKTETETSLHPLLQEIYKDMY
Vitamin D3 receptor (Homo sapiens), sequence (P11473 whole entry, looked up): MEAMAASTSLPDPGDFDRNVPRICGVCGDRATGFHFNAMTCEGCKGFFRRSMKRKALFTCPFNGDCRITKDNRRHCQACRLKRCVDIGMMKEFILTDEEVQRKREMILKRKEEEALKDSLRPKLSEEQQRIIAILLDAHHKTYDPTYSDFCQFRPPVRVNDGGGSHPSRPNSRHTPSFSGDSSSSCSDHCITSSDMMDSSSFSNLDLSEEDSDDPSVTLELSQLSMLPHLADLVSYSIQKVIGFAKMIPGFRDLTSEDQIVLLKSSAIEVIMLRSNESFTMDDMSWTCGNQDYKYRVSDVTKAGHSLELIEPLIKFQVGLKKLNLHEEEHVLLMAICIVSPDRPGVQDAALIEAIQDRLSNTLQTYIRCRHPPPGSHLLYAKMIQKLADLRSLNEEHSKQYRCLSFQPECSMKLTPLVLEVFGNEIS
Bile acid receptor (Homo sapiens), sequence (Q96RI1 whole entry, looked up): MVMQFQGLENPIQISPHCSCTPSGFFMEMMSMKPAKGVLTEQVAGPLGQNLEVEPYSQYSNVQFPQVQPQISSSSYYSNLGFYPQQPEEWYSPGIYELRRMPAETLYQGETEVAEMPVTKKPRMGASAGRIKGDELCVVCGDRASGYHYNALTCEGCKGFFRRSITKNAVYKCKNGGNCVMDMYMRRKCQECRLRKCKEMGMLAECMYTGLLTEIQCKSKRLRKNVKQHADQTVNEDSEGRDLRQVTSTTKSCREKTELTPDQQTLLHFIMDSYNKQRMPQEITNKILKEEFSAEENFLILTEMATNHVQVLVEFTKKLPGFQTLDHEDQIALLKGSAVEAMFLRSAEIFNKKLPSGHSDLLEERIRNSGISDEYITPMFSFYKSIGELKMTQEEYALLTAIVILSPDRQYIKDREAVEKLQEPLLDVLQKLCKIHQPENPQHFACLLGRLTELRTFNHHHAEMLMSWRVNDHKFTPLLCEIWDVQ

CCCC(=O)OC(=O)CCC
inactive: [1] | [2] | [3] | [4] | [5] | [6]

CN=C(N)NC(=O)Nc1c(C)cccc1C
inactive: [1] | [2] | [3] | [4] | [5] | [6] | [7] | [8]

O=c1[nH][nH]c(=O)c2cc([N+](=O)[O-])ccc12
inactive: [1] | [2] | [3] | [4] | [5] | [6] | [7] | [8]

O=C(NS(=O)(=O)/C=C/c1ccccc1)c1ccc(F)cc1Cl
inactive: [1] | [2] | [3] | [4] | [5] | [6]

Cc1ccc(S(=O)(=O)NC(=O)NC2CCCCC2)cc1
inactive: [1] | [2] | [3] | [4] | [5] | [6]

C/C(C=O)=C\c1ccccc1
inactive: [1] | [2] | [3] | [4] | [5] | [6]

CC(=O)N[C@@H](Cc1ccc(O)cc1)C(=O)O
inactive: [1] | [2] | [3] | [4] | [5] | [6] | [7]

CCSC(=O)N(CC)CC
inactive: [1] | [2] | [3] | [4] | [5] | [6] | [7] | [8]

O=C(O)CN1C(=O)c2cccc3cccc(c23)C1=O
inactive: [1] | [2] | [3] | [4] | [5] | [6] | [8]

O=C(O)CCC(=O)OC[C@@H](NC(=O)C(Cl)Cl)[C@H](O)c1ccc([N+](=O)[O-])cc1
inactive: [1] | [2] | [3] | [4] | [5] | [6]

CC1CCCO1 (configuration not stated)
inactive: [1] | [2] | [3] | [4] | [5] | [6] | [7] | [8]

Cc1ccc2c(c1[N+](=O)[O-])C(=O)c1ccccc1C2=O
inactive: [1] | [2] | [3] | [4] | [5] | [9] | [6]

CCCCCCC(O)CCCCCCCCCCC(=O)OC (configuration not stated)
inactive: [1] | [2] | [3] | [4] | [5] | [6] | [7] | [8]

Cc1cccc2sc(N)nc12
inactive: [1] | [2] | [3] | [4] | [5] | [6] | [7] | [8]

O=C1OC(=O)c2c(Br)c(Br)c(Br)c(Br)c21
inactive: [1] | [2] | [3] | [4] | [5] | [6] | [7]

OCC(CO)n1cnc(-c2ccc(F)cc2)c1-c1ccnc(Oc2ccccc2)n1
inactive: [1] | [2] | [3] | [4] | [5] | [6] | [8]

CC(C)COC(=O)COc1cc(Cl)c(Cl)cc1Cl
inactive: [1] | [2] | [3] | [4] | [5] | [6]

NC(=O)CCCCC(N)=O
inactive: [1] | [2] | [3] | [4] | [5] | [6] | [7] | [8]

CCOCCC(=O)OCC
inactive: [1] | [2] | [3] | [4] | [5] | [6] | [7] | [8]

CC(C)c1ccc(C(=O)N=C(N)N)cc1S(C)(=O)=O
inactive: [1] | [2] | [3] | [4] | [5] | [6]

C[C@@H]1C[C@H]2[C@@H]3CCC4=CC(=O)C=C[C@]4(C)[C@@]3(F)[C@@H](O)C[C@]2(C)[C@@]1(O)C(=O)COP(=O)(O)O
inactive: [1] | [2] | [3] | [4] | [5] | [6] | [8]

Cc1ccc2nc(N)[nH]c(=O)c2c1Sc1ccncc1
inactive: [1] | [2] | [3] | [4] | [9] | [6] | [7]

COC(=O)C1=C(C)NC(C)=C(C(=O)OC(C)(C)CN(C)CCC(c2ccccc2)c2ccccc2)C1c1cccc([N+](=O)[O-])c1 (configuration not stated)
inactive: [1] | [2] | [3] | [4] | [5] | [7] | [8]

COc1cc(OC)c2ccc(=O)oc2c1
inactive: [1] | [2] | [3] | [5]

O=C(O)CO
inactive: [1] | [2] | [3] | [4] | [5] | [7]

C=CCOC(=O)COCCC(C)C
inactive: [1] | [2] | [3] | [4] | [6]

O=C(O)c1ccc(O)cc1O
inactive: [1] | [2] | [3] | [10] | [5] | [9] | [6] | [7]

CC[C@H]1OC(=O)[C@H](C)[C@@H](O[C@H]2C[C@@](C)(OC)[C@@H](O)[C@H](C)O2)[C@H](C)[C@@H](O[C@@H]2O[C@H](C)C[C@H](N(C)C)[C@H]2O)[C@](C)(O)C[C@@H](C)/C(=N\OCOCCOC)[C@H](C)[C@@H](O)[C@]1(C)O
inactive: [1] | [2] | [3] | [10] | [5] | [9] | [7]

CC1C(C)(C)C2=C(C(=O)CCC2)C1(C)C (configuration not stated)
inactive: [1] | [2] | [3] | [4] | [5] | [8]

C=CC(=O)O
inactive: [1] | [2] | [3] | [4] | [5] | [7] | [8]

COC(=O)CC(C(C)=O)C(=O)OC (configuration not stated)
inactive: [1] | [2] | [3] | [10] | [5] | [9] | [6] | [7]

Cc1ccc(NC(=O)N(C)C)cc1NC(=O)N(C)C
inactive: [1] | [2] | [3] | [10] | [5] | [9] | [6] | [7] | [8]
